{
  "source": "PubChem BioAssay AID720514",
  "about": "(Broad Institute, 2013)",
  "note": "Out of some 2,100 compounds screened, about 300 (14%) were called active. Inconclusive results (about 2%) are left out.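 How the source made its calls: active means every replicate test run called active, with the signal falling and half-maximal concentration within twice the top valid dose; inconclusive means the replicate test runs disagree in their calls; inactive means every test run inactive, including effects in the opposite direction.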 The list is a sample of the results. Entries with a potency or affinity are not part of this list.",
  "data": [
    {"assay": "inhibitors of PGC1a acetylation in cells, dose response, cell-based, cherry-picked samples (AID 720514);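 further: 0% = neutral control wells and -100% = positive control wells; actives lower the acetylation signal so they count as inhibitors of PGC1a acetylation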", "details": "U2OS PGC1a acetylation, AlphaLISA, overnight; series mostly up to 19.5 µM; activity change, negative = inhibition: at the top concentration", "values": [
      {"smiles": "CCOC(=O)CCc1c(C)c2ccc(O)cc2oc1=O", "activity change, negative = inhibition": "40.2% (inactive)"},
      {"smiles": "OCc1ccc2c(c1)c(-c1ccc3c(c1)OCCO3)c(-c1ccccc1)n2-c1ccccc1", "activity change, negative = inhibition": "227% (inactive)"},
      {"smiles": "CCCCCOC(=O)Cc1c(O)c2ccccc2n(C)c1=O", "activity change, negative = inhibition": "34.1% (inactive)"},
      {"smiles": "CC(OC(=O)C1CCCC1)C(=O)Nc1ccc(C(N)=O)cc1", "note": "(configuration not stated)", "activity change, negative = inhibition": "42% (inactive)"},
      {"smiles": "CCCCN(CC)CCCNC(=O)c1cc2c(=O)n(CC)c3ccccc3c2s1", "activity change, negative = inhibition": "77.5% (inactive)"},
      {"smiles": "CC(C)CC#Cc1ccc2c(c1)O[C@H](CN(C)Cc1ccccc1)[C@H](C)CN([C@@H](C)CO)S2(=O)=O", "activity change, negative = inhibition": "19.1% (inactive)"},
      {"smiles": "C[C@@H]1CN([C@@H](C)CO)C(=O)CCCn2nncc2CO[C@H]1CN(C)CC1CCCCC1", "activity change, negative = inhibition": "29.3% (inactive)"},
      {"smiles": "C[C@H](CO)N1C[C@H](C)[C@@H](CN(C)Cc2ccc3c(c2)OCO3)Oc2cc(Br)ccc2S1(=O)=O", "activity change, negative = inhibition": "41% (inactive)"},
      {"smiles": "C[C@@H]1CN([C@@H](C)CO)C(=O)c2cc(/C=C/c3ccccc3)cnc2O[C@@H]1CN(C)Cc1cccnc1", "activity change, negative = inhibition": "34% [at 21 µM] (inactive)"},
      {"smiles": "COc1ccccc1/C=C1\\SC(=S)N(CCC(=O)NCCCn2ccnc2)C1=O", "activity change, negative = inhibition": "55.3% [at 5 µM] (inactive)"},
      {"smiles": "COc1cccc(NC(=O)N(C)C[C@H]2OCc3ccccc3-c3c(n(C)c4ccccc34)C(=O)N([C@@H](C)CO)C[C@@H]2C)c1", "activity change, negative = inhibition": "40% (inactive)"},
      {"smiles": "C[C@@H]1CN([C@@H](C)CO)C(=O)c2c(c3ccccc3n2C)-c2ccccc2CO[C@@H]1CN(C)C(=O)c1cc(Cl)cc(Cl)c1", "activity change, negative = inhibition": "84% (inactive)"},
      {"smiles": "C[C@H](CO)N1C[C@H](C)[C@H](CN(C)Cc2ccc(C(=O)Nc3ccccc3N)cc2)Oc2c(NC(=O)c3ccncc3)cccc2C1=O", "activity change, negative = inhibition": "66.6% [at 16 µM] (inactive)"},
      {"smiles": "C[C@H](CO)N1C[C@H](C)[C@@H](CN(C)CC2CCCCC2)Oc2c(NC(=O)c3nc4ccccc4s3)cccc2C1=O", "activity change, negative = inhibition": "-3.98% (inactive)"},
      {"smiles": "C[C@H]1CN([C@@H](C)CO)S(=O)(=O)c2ccc(C#CCN(C)C)cc2O[C@@H]1CN(C)Cc1ccc2c(c1)OCO2", "activity change, negative = inhibition": "63.7% (inactive)"},
      {"smiles": "Nc1c(C(=O)c2ccccc2)sc2nsc(SCCN3CCCC3)c12", "activity change, negative = inhibition": "56.7% (inactive)"},
      {"smiles": "COc1ccc(S(=O)(=O)Nc2ccc3c(c2)C(=O)N([C@H](C)CO)C[C@H](C)[C@H](CN(C)S(=O)(=O)c2cn(C)cn2)OCCCC[C@@H](C)O3)cc1", "activity change, negative = inhibition": "39.9% [at 21 µM] (inactive)"},
      {"smiles": "COC(=O)C(Nc1ccccc1Cl)(c1cc(C)c(O)c(C)c1)C(F)(F)F", "note": "(configuration not stated)", "activity change, negative = inhibition": "63.8% (inactive)"},
      {"smiles": "CC(C)(C)c1ccc(C(=O)c2c[nH]c(C(=O)NCc3cccnc3)c2)cc1", "activity change, negative = inhibition": "303% (inactive)"},
      {"smiles": "CCN(CC)CCCn1c(=S)[nH]c2cc(Cl)ccc2c1=O", "activity change, negative = inhibition": "119% (inactive)"},
      {"smiles": "N#Cc1ccc(C(=O)CSc2nnc(-c3ccc(C(F)(F)F)cn3)s2)cc1", "activity change, negative = inhibition": "45.1% (inactive)"},
      {"smiles": "O=C(CSc1nc2ccccc2c(=O)n1CC1CCCO1)N1CCN(c2ccccc2)CC1", "note": "(configuration not stated)", "activity change, negative = inhibition": "30.9% (inactive)"},
      {"smiles": "Cn1cc(-c2ccc(C(=O)NCc3cccc(Cl)c3)c3occc23)cn1", "activity change, negative = inhibition": "72.5% (inactive)"},
      {"smiles": "Cc1ccc2[nH]cc(C(=O)CN3CCN(c4ccccc4F)CC3)c2c1", "activity change, negative = inhibition": "58.1% (inactive)"},
      {"smiles": "COc1ccc(NC(=O)N2CCN(c3ccc([N+](=O)[O-])cc3)CC2)cc1", "activity change, negative = inhibition": "85.4% (inactive)"},
      {"smiles": "COc1ccc(C2C(C(=O)Nc3ccccc3)=C(C)Nc3nc(CCCO)nn32)cc1", "note": "(configuration not stated)", "activity change, negative = inhibition": "69.2% (inactive)"},
      {"smiles": "O=C(Nc1ccc(OCC(=O)N2CCC(Cc3ccccc3)CC2)cc1)c1ccco1", "activity change, negative = inhibition": "111% (inactive)"},
      {"smiles": "CC1=CC(C)(C)N2C(=O)C3(SCC(=O)N3c3ccc(F)cc3)c3cc(C)cc1c32", "note": "(configuration not stated)", "activity change, negative = inhibition": "65.8% (inactive)"},
      {"smiles": "NC(=O)Cn1cc(C(=O)c2cccs2)c2ccccc21", "activity change, negative = inhibition": "101% (inactive)"},
      {"smiles": "C[C@@H]1CN([C@@H](C)CO)C(=O)c2c(c3ccccc3n2C)-c2ccccc2CO[C@@H]1CN(C)C(=O)c1ccc(F)cc1", "activity change, negative = inhibition": "154% [at 21 µM] (inactive)"},
      {"smiles": "O=S(=O)(NCc1ccccc1Br)c1ccccc1Br", "activity change, negative = inhibition": "43.5% (inactive)"},
      {"smiles": "COCCN(C)Cc1nc(C(c2ccccc2)c2ccccc2)no1", "activity change, negative = inhibition": "41.6% (inactive)"},
      {"smiles": "Cc1cc(C(F)(F)F)n(-c2nc(C(=O)NNS(=O)(=O)c3ccccc3[N+](=O)[O-])cs2)n1", "activity change, negative = inhibition": "65.3% (inactive)"},
      {"smiles": "O=C(NCCC1=CCCCC1)c1coc(=O)c(Br)c1", "activity change, negative = inhibition": "27.7% (inactive)"},
      {"smiles": "O=C(NCc1cccnc1)c1ccc(NC(=O)c2cccc([N+](=O)[O-])c2)cc1", "activity change, negative = inhibition": "327% (inactive)"},
      {"smiles": "COc1cc(/C=C2\\SC(=O)NC2=O)ccc1Oc1ccc([N+](=O)[O-])cn1", "activity change, negative = inhibition": "54% (inactive)"},
      {"smiles": "COc1ccc(CN2CCn3ncc(C(=O)Nc4ccccc4)c3C2=O)cc1", "activity change, negative = inhibition": "30.6% (inactive)"},
      {"smiles": "COc1ccc(C#Cc2c(-c3ccccc3)n(-c3ccccc3)c3ccc(CO)cc23)cc1", "activity change, negative = inhibition": "101% (inactive)"},
      {"smiles": "CC12CCC(C1)C(C)(C)C2NS(=O)(=O)c1ccc(F)cc1", "note": "(configuration not stated)", "activity change, negative = inhibition": "96.9% (inactive)"},
      {"smiles": "COc1ccc(NC(=O)c2sccc2SCc2cccc(C(F)(F)F)c2)cc1", "activity change, negative = inhibition": "93.2% (inactive)"},
      {"smiles": "O=C(Cn1c(CN2CCCCC2)nc2ccccc2c1=O)Nc1ccccc1", "activity change, negative = inhibition": "59.2% (inactive)"},
      {"smiles": "COc1ccc(Cn2nnnc2C(C(C)C)N(Cc2ccco2)Cc2cccs2)cc1", "note": "(configuration not stated)", "activity change, negative = inhibition": "116% (inactive)"}
    ]}
  ]
}
